Results on eight compounds are retold here after PubChem BioAssay (NCI).

Some test systems named below: NCI-H23 lung; NCI-H226 lung; NCI-H322M lung; HOP-62 NSCLC; NCI-H460 lung; HOP-92 NSCLC; NCI-H522 lung; A549/ATCC NSCLC; 786-0 renal; COLO 205 colon; DU-145 prostate; K-562 leukemia; MALME-3M melanoma; MDA-MB-231 breast; RXF 393 renal; SF-268 CNS; SF-295 CNS; SF-539 CNS; UACC-257 melanoma; M14 melanoma.
Holding throughout (assay): NCI-60 one-dose screen, 48 h (100 = growth as untreated, 0 = no growth, -100 = all killed)
Common to all, as to details: 10 µM unless noted

The panel holds about 83,000 compounds, 20% with a hit somewhere; the sample as a whole holds those more often.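 Treatment: one concentration, 48 hours, 96-well format. Scoring: percent growth, with anything below 10 considered active.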 Unmarked numbers belong to inactive results. Activity calls are given as the source filed them.

As to `COc1ccc2c(c1)CC[C@@H]1[C@@H]2CC[C@]2(C)c3c(cc(C#N)c4c3sc3ccccc34)C[C@@H]12`, the growth was 99.4% in the experiment on NCI-H23 lung; 99.2% in the experiment with NCI-H226 lung; 108% with NCI-H322M lung; 99.5% in the experiment on HOP-62 NSCLC; 115% in the experiment on NCI-H460 lung; 62.4% in the experiment on HOP-92 NSCLC. Also, the growth is 96.5% in the experiment with NCI-H522 lung; 106% in the experiment with A549/ATCC NSCLC; 111% with 786-0 renal; 110% with COLO 205 colon; 121% with DU-145 prostate; 88.5% with K-562 leukemia. In addition, the growth in the experiment with MALME-3M melanoma was 108%; in the experiment on MDA-MB-231 breast, 107%; in the experiment with RXF 393 renal, 106%; with SF-268 CNS, 100%; in the experiment on SF-295 CNS, 103%; in the experiment with SF-539 CNS it was 105%. The results for the growth in the experiment on UACC-257 melanoma and with M14 melanoma were 99.9% and 161%, respectively.
As to `CC1=C2[C@@H](CC1)[C@]1(C)O[C@@](C3CCNCC3)(C[C@H]1OC(=O)CO)[C@H]2OC(=O)/C=C/c1ccccc1`, the growth with NCI-H23 lung is 84.9%; in the experiment on NCI-H226 lung, 92.3%; in the experiment with NCI-H322M lung, 105%; in the experiment on HOP-62 NSCLC, 94.5%; in the experiment on NCI-H460 lung, 94.1%; in the experiment with HOP-92 NSCLC it was 71.8%. The growth with NCI-H522 lung was 83.6%; in the experiment on A549/ATCC NSCLC, 92.2%; in the experiment with 786-0 renal, 86.2%; in the experiment with COLO 205 colon it was 87.2%; in the experiment with DU-145 prostate it was 101%; in the experiment on K-562 leukemia, 62.9%. The growth was 81% in the experiment with MALME-3M melanoma; 107% with MDA-MB-231 breast; 65.4% with RXF 393 renal; 87.7% with SF-268 CNS; 90.9% with SF-295 CNS; 91.5% in the experiment with SF-539 CNS. Also, the growth in the experiment with UACC-257 melanoma is 85%; in the experiment with M14 melanoma, 83.6%.
As for `C=C(c1ccc(C(=O)O)c(F)c1)c1cc2c(cc1C)C(C)(C)CCC2(C)C`, the growth with NCI-H23 lung is 80%; in the experiment on NCI-H226 lung, 82.6%; in the experiment with NCI-H322M lung, 101%; in the experiment on HOP-62 NSCLC, 76.4%; in the experiment on NCI-H460 lung, 81.5%; in the experiment on HOP-92 NSCLC it was 58.4%. The growth in the experiment on NCI-H522 lung was 78.1%; with A549/ATCC NSCLC, 52%; with 786-0 renal, 96.6%; with COLO 205 colon, 123%; in the experiment on DU-145 prostate it was 108%; in the experiment with K-562 leukemia, 71.9%. Further, the growth with MALME-3M melanoma was 63.6%; with MDA-MB-231 breast it was 85.7%; with RXF 393 renal it was 90.9%; in the experiment on SF-268 CNS, 77.9%; with SF-295 CNS, 72.8%; in the experiment on SF-539 CNS, 81.1%. In addition, the growth was 95.8% with UACC-257 melanoma and 89.4% with M14 melanoma.
For `CCOC(=O)c1c(C)nc2ccccc2c1/C=C/c1ccc(F)cc1`, the growth with NCI-H23 lung was 51.3%; in the experiment on NCI-H226 lung, 73.9%; with NCI-H322M lung, 94.7%; with HOP-62 NSCLC, 80.9%; in the experiment on NCI-H460 lung, 81.7%; in the experiment with HOP-92 NSCLC it was 42.1%. Moreover, the growth with NCI-H522 lung is 53.8%; in the experiment on A549/ATCC NSCLC, 57.7%; with 786-0 renal, 79.5%; in the experiment with COLO 205 colon, 83.6%; with DU-145 prostate, 89.6%; in the experiment with K-562 leukemia, 50%. Besides, the growth with MALME-3M melanoma was 98.7%; in the experiment on MDA-MB-231 breast, 75.9%; in the experiment with RXF 393 renal, 101%; in the experiment with SF-268 CNS, 85.2%; in the experiment on SF-295 CNS, 67.7%; with SF-539 CNS, 81%. In addition, the growth with UACC-257 melanoma is 83%; in the experiment on M14 melanoma it was 86.5%.
Regarding `Cc1cc(O)c(=O)cc2c1C[C@H]1CC(C)(C)/C=C/C[C@]3(C)Oc4cc(=O)c(O)cc(C)c4C[C@H]3C[C@H](O)[C@@]1(C)O2`, the growth in the experiment on NCI-H23 lung was -16.7% (active); in the experiment with NCI-H226 lung, 11.9%; with NCI-H322M lung it was 24.3%; in the experiment on HOP-62 NSCLC it was 0.636% (active); with NCI-H460 lung it was -6.53% (active); in the experiment on HOP-92 NSCLC, 2.97% (active). Further, the growth is -24.9% (active) with NCI-H522 lung; -7.87% (active) with A549/ATCC NSCLC; -1.45% (active) in the experiment with 786-0 renal; -14.7% (active) with COLO 205 colon; 22.3% in the experiment on DU-145 prostate; 1.9% (active) in the experiment on K-562 leukemia. For the same compound, the growth in the experiment with MALME-3M melanoma was 0.782% (active); in the experiment with MDA-MB-231 breast, 13.5%; with RXF 393 renal, 19.8%; in the experiment on SF-268 CNS, 18.5%; with SF-295 CNS it was 3.52% (active); with SF-539 CNS, 6.95% (active). Besides, the growth is -6.56% (active) in the experiment on UACC-257 melanoma and -34% (active) in the experiment on M14 melanoma.
For the compound `COc1ccc(Nc2ncc(C#N)c(NCCCNC(=O)C3CCC3)n2)cc1`, the growth is 67.6% with NCI-H23 lung; 49% in the experiment with NCI-H226 lung; 80.8% with NCI-H322M lung; 31.4% in the experiment with HOP-62 NSCLC; 41.7% in the experiment on NCI-H460 lung; 64.3% with HOP-92 NSCLC. The growth with NCI-H522 lung is 85.1%; with A549/ATCC NSCLC it was 61.2%; in the experiment with 786-0 renal, 50.4%; in the experiment with COLO 205 colon, 33.3%; in the experiment on DU-145 prostate, 60.7%; in the experiment with K-562 leukemia, 50.4%. In addition, the growth is 78.8% in the experiment on MALME-3M melanoma; 56.5% in the experiment with MDA-MB-231 breast; -4.62% (active) in the experiment on RXF 393 renal; 30.7% in the experiment with SF-268 CNS; 76.8% in the experiment on SF-295 CNS; 28.5% in the experiment with SF-539 CNS. For the same compound, the growth with UACC-257 melanoma was 113%; in the experiment on M14 melanoma it was 70.9%.
Turning to `CCN(CC)CCOc1ccc2ccc(=O)oc2c1`, the growth in the experiment on NCI-H23 lung was 106%; in the experiment with NCI-H226 lung, 106%; in the experiment on NCI-H322M lung, 88.2%; in the experiment with HOP-62 NSCLC, 100%; in the experiment with NCI-H460 lung, 110%; in the experiment on HOP-92 NSCLC, -15.1% (active). Moreover, the growth in the experiment on NCI-H522 lung was 89.6%; in the experiment with A549/ATCC NSCLC it was 99.7%; with 786-0 renal, 101%; in the experiment on COLO 205 colon, 102%; with DU-145 prostate it was 121%; in the experiment with K-562 leukemia, 2.68% (active). In addition, the growth is 105% in the experiment on MALME-3M melanoma; 99.5% in the experiment on MDA-MB-231 breast; 103% with RXF 393 renal; 109% with SF-268 CNS; 94.3% in the experiment on SF-295 CNS; 101% in the experiment on SF-539 CNS. In addition, the growth in the experiment on UACC-257 melanoma is 93%; in the experiment with M14 melanoma it was 94.8%.
As to `Cc1oc(-c2ccc(Cl)cc2)nc1C1=NN(C(=O)c2ccncc2)C(c2ccccc2)C1` (stereo not given), the growth in the experiment on NCI-H23 lung is 87.3%; with NCI-H226 lung it was 84.6%; in the experiment with NCI-H322M lung, 93.7%; in the experiment on HOP-62 NSCLC it was 107%; in the experiment with NCI-H460 lung it was 98.6%; in the experiment on HOP-92 NSCLC, 96.1%. Further, the growth in the experiment with NCI-H522 lung is 86.6%; in the experiment on A549/ATCC NSCLC, 87.7%; with 786-0 renal, 83.4%; in the experiment with COLO 205 colon, 108%; with DU-145 prostate, 101%; in the experiment with K-562 leukemia, 85.9%. Also, the growth in the experiment on MALME-3M melanoma is 101%; in the experiment on MDA-MB-231 breast, 76.7%; with RXF 393 renal, 82.3%; in the experiment with SF-268 CNS it was 89.2%; in the experiment on SF-295 CNS, 89.4%; with SF-539 CNS, 95.6%. Further, the growth with UACC-257 melanoma is 103%; in the experiment with M14 melanoma, 99.2%.
